# Several values for one entry are separate records, joined by “and”; a condition that tells them apart may be missing. Identical values can stand only once. Counter-ions that a name gives are not always drawn.
# Tests used:
# Assay in all cases: cell viability relative to vehicle control; higher = less cytotoxic
# Details in all cases: 10 µM
# K562 = test system: K562
# In short: (§1)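 CRISPR-edited mutant clones and isogenic wild-type clones from four leukaemia lines were screened against Selleck bioactive, kinase and epigenetic probe libraries, with identity-inconsistent compounds excluded. Each compound was acoustically dispensed at a single 10 µM dose into 384-well plates holding 2000 cells in 50 µL medium per well. After 48 h the supernatant was removed and CellTiter-Glo luminescence was read. Viability was expressed as percent of the on-plate vehicle control and analysed in Genedata Screener.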
# MARIMO = test system: MARIMO
# In short: as §1
# MOLM14 = test system: MOLM14
# In short: as §1
# OCI-AML2 = test system: OCI-AML2
# In short: as §1
SMILES,cell viability (K562; SRSF2 genotype: SRSF2 P95H/wt),cell viability (K562; SRSF2 genotype: SRSF2 wt/wt),cell viability (MARIMO; SRSF2 genotype: SRSF2 P95H/wt),cell viability (MARIMO; SRSF2 genotype: SRSF2 wt/wt),cell viability (MOLM14; SRSF2 genotype: SRSF2 P95H/wt),cell viability (MOLM14; SRSF2 genotype: SRSF2 wt/wt),cell viability (OCI-AML2; SRSF2 genotype: P95H/wt),cell viability (OCI-AML2; SRSF2 genotype: wt/wt)
CCc1ccc(CCOc2ccc(CC3SC(=O)NC3=O)cc2)nc1 (stereo unspecified) [Pioglitazone hydrochloride (Actos)],100% and 97%,93.4%,104%,102%,96.4%,100%,95.7%,93.5%
CCC(C)n1ncn(-c2ccc(N3CCN(c4ccc(OCC5COC(Cn6cncn6)(c6ccc(Cl)cc6Cl)O5)cc4)CC3)cc2)c1=O (stereo unspecified) [Itraconazole (Sporanox)],76.7% and 94.4%,83.1%,49.6%,55%,71.1%,96.7%,50.8%,55.4%
CCCN(CCC)C(=O)C1=Cc2ccc(-c3ccc(C(=O)N4CCCC4)cc3)cc2N=C(N)C1 [Motolimod (VTX-2337)],34.5% and 40.5%,38.8%,33.2%,25.7%,26.5%,31%,21.7%,29%
CCCCCCCCCC(C)O (stereo unspecified) [2-Undecanol],109% and 107%,105%,111%,102%,110%,108%,110%,105%
CCN(CC)CCCCNc1ncc2cc(-c3cc(OC)cc(OC)c3)c(NC(=O)NC(C)(C)C)nc2n1,46.4% and 47.9%,49.4%,54.2%,51.9%,48.3%,47.7%,38.1%,40.1%
CSc1ccc(C(=O)/C=C/c2cc(C)c(OC(C)(C)C(=O)O)c(C)c2)cc1 [Elafibranor],91.2% and 99.2%,88.1%,91.3%,91%,34.2%,30%,61.7%,57%
CCCCc1nc2cc(/C=C/C(=O)NO)ccc2n1CCN(CC)CC [SB939 (Pracinostat)],1.57% and 13.7%,4.32%,9.81%,13.9%,1.19%,0.63%,4.26%,6.25%
CNC(=O)c1cccc(-c2ccc3c(N4CCOC[C@@H]4C)nc(N4CCOC[C@@H]4C)nc3n2)c1 [Vistusertib (AZD2014)],44.8% and 43.3%,38.4%,60.8%,48.5%,35.1%,28.9%,29.2%,28.8%
COC(=O)c1ccco1 [Methyl furan-2-carboxylate],108% and 99.5%,113%,101%,99.5%,107%,110%,111%,115%
N=C(N)NC(=O)c1nc(Cl)c(N)nc1N [Amiloride HCl],88.4% and 98.5%,92.9%,99.3%,96.2%,72.8%,86.7%,85.8%,84.7%
O=C(O)c1cn(C2CC2)c2cc(Cl)c(F)cc2c1=O [Fluoroquinolonic Acid],108% and 104%,108%,97.5%,101%,104%,110%,104%,110%
C=CCc1ccc(O)c(-c2ccc(O)c(CC=C)c2)c1 [Honokiol],84.9% and 87.5%,83.8%,84.5%,92.7%,85.5%,98.9%,66.7%,72.3%
C/C=C(/C)C(=O)O[C@H]1[C@@H](OC(=O)CC(C)C)c2c(ccc3ccc(=O)oc23)OC1(C)C [Praeruptorin E],65.9% and 77.1%,79%,57.4%,53.9%,69.4%,76.3%,25.6%,52.9%
O=C(Nc1ccc2c(O)cc(S(=O)(=O)O)cc2c1)Nc1ccc2c(O)cc(S(=O)(=O)O)cc2c1,103% and 108%,99.1%,110%,101%,101%,104%,112%,111%
CCCC(CCC)C(=O)O [Divalproex sodium],105% and 102%,103%,101%,111%,105%,105%,93.3%,108%
COC(=O)C1=CO[C@@H](O[C@@H]2O[C@H](CO)[C@@H](O)[C@H](O)[C@H]2O)[C@@H]2[C@H](C)O[C@@H](O)C[C@H]12 [Morroniside],93.4% and 87.6%,93%,85.3%,97.1%,88.1%,89.3%,88.8%,106%
O=C(O)CCCCC(CCSCc1ccccc1)SCc1ccccc1 (stereo unspecified),106% and 104%,100%,99.6%,111%,100%,103%,94.6%,112%
O=c1[nH]c(=O)n(C2CC(O)C(CO)O2)cc1I (stereo unspecified) [Idoxuridin],86.7% and 92.3%,77%,102%,98.3%,80.5%,88.1%,83.3%,84.3%
CC(C)(C)C(=O)Oc1ccc(S(=O)(=O)Nc2ccccc2C(=O)NCC(=O)O)cc1 [Sivelestat sodium tetrahydrate],101% and 94.9%,102%,96.7%,102%,106%,100%,96.5%,99.2%

SMILES,cell viability (K562; SRSF2 genotype: SRSF2 P95H/wt),cell viability (K562; SRSF2 genotype: SRSF2 wt/wt),cell viability (MARIMO; SRSF2 genotype: SRSF2 P95H/wt),cell viability (MARIMO; SRSF2 genotype: SRSF2 wt/wt),cell viability (MOLM14; SRSF2 genotype: SRSF2 P95H/wt),cell viability (MOLM14; SRSF2 genotype: SRSF2 wt/wt),cell viability (OCI-AML2; SRSF2 genotype: P95H/wt),cell viability (OCI-AML2; SRSF2 genotype: wt/wt)
COc1ccc(-c2cc(=O)c3c(O)cc(O[C@@H]4O[C@H](CO[C@@H]5O[C@@H](C)[C@H](O)[C@@H](O)[C@H]5O)[C@@H](O)[C@H](O)[C@H]4O)cc3o2)cc1O [Diosmin],90.8% and 97.8%,89.9%,94.8%,101%,97.6%,92.4%,90.4%,92.4%
CN1CCN(c2nc(C3=C(c4c[nH]c5ccccc45)C(=O)NC3=O)c3ccccc3n2)CC1 [Sotrastaurin (AEB071)],88.8% and 91.3%,81.6%,72.4%,80.5%,30.8%,21.6%,32.8%,50.3%
Cc1ccc(Sc2ccccc2N2CCNCC2)c(C)c1,2.01% and 3.74%,2.31%,6.07%,11.2%,3.31%,3.18%,0.2%,0.89%
CC(C[N+](C)(C)C)OC(N)=O (stereo unspecified) [Bethanechol chloride],97.9% and 102%,102%,111%,112%,108%,109%,109%,98.2%
O=Cc1ccc(CO)o1 [5-Hydroxymethylfurfural],91.8% and 86.8%,84%,85%,95.1%,86.9%,91.3%,85.6%,92.7%
C[C@@H]1O[C@@H](O[C@H]2[C@H](O[C@H]3CC[C@@]4(C)[C@@H](CC[C@]5(C)[C@@H]4CC=C4[C@@H]6CC(C)(C)CC[C@]6(C(=O)O)CC[C@]45C)[C@]3(C)CO)OC[C@H](O)[C@@H]2O)[C@H](O)[C@H](O)[C@H]1O,33.7% and 24.8%,40.6%,71.8%,74.1%,39%,45.4%,45%,48.8%
COc1cc(C(C)=O)ccc1O [Apocynin (Acetovanillone)],103% and 104%,105%,91.6%,110%,104%,103%,93%,93.7%
O=C(/C=C/c1cccc(S(=O)(=O)Nc2ccccc2)c1)NO [Belinostat (PXD101)],1.83% and 15.8%,5.17%,8.17%,13.7%,0.86%,0.57%,2.66%,4.34%
Nc1ncnc2c1c(-c1cnc3[nH]ccc3c1)nn2C1CCCC1,6.97% and 21.9%,9.11%,27.8%,26.9%,9.21%,13.2%,2.15%,7.66%
CCc1nc(-c2cccc(C)c2)c(-c2ccnc(NC(=O)c3ccccc3)c2)s1,75.8% and 73%,66.3%,72.3%,64%,76.5%,86.7%,83.7%,76.5%
O=C(O)CCc1ccc(O)cc1 [Phloretic acid],99.4% and 99.9%,94.6%,93.9%,104%,109%,103%,99.2%,105%
Cc1ccc2c(=O)c3cccc(CC(=O)O)c3oc2c1C [DMXAA (Vadimezan)],90% and 87.7%,90.5%,89.9%,102%,85.4%,87.8%,88.9%,93.1%
CC1=CC(=O)NS(=O)(=O)O1 [Acesulfame Potassium],96.3% and 96.7%,96.3%,98.1%,94.4%,98.9%,97.8%,89.1%,105%
CC1CNc2c(cccc2S(=O)(=O)N[C@@H](CCCNC(=N)N)C(=O)N2CC[C@@H](C)C[C@@H]2C(=O)O)C1 (stereo partly specified) [Argatroban Monohydrate],103% and 94.3%,96.2%,96.9%,103%,97.8%,106%,93.6%,94%
C[C@H]1c2cccc(O)c2C(O)=C2C(=O)[C@]3(O)C(O)=C(C(N)=O)C(=O)[C@@H](N(C)C)[C@@H]3[C@@H](O)[C@@H]21 [Doxycycline],82.7% and 74.8%,79.9%,91.8%,91.3%,102%,99.5%,88.2%,96.2%
O=c1c2ccccc2nc2n1CCc1c-2[nH]c2ccccc12 [Rutaecarpine (Rutecarpine)],103%,103%,98.5%,106%,101%,103%,95.5%,104%
COC(=O)C[C@](O)(CCCC(C)(C)O)C(=O)O[C@@H]1C(OC)=C[C@]23CCCN2CCc2cc4c(cc2[C@H]13)OCO4 [Homoharringtonine],12.4% and 19.9%,23%,9.06%,4.23%,1.21%,1.06%,5.52%,11.4%
Cc1ccc(-n2nc(C(C)(C)C)cc2NC(=O)NCc2cc(F)ccc2Oc2ccc3c(cnn3CCO)c2)cc1 [Pexmetinib (ARRY-614)],17.1% and 26.4%,23.6%,68%,69.4%,32.8%,25.9%,50%,54.4%
